PubChem BioAssay (NCI)
About 79,000 compounds went through this panel and 15% of them were active in at least one assay; those are over-represented in the sample as a whole. Calls of active or inactive are those of the source. No stated cut-off is given here; in the data, active means growth inhibition above about 70%; inactive means the rest.

Key:
[1] = NCI Yeast Anticancer Drug Screen. Data for the wt1 strain (AID 149);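 further: 0% = growth of vehicle-treated wt1 cultures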; conditions: S. cerevisiae wt1 strain (SPY 50644) growth inhibition, active compounds read high
Method in brief: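 Each compound is tested on wt1 yeast and the loss of growth versus vehicle gives the inhibition value.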

[2] = NCI Yeast Anticancer Drug Screen. Data for the rad50EPP+ strain (AID 151);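 further: 0% = growth of vehicle-treated control cultures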; conditions: S. cerevisiae rad50 mutant strain, active compounds read high
Method in brief: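 One strain with a rad50 alteration (rad50EPP+) was compound-treated, its growth then compared to that of vehicle controls.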

[3] = NCI Yeast Anticancer Drug Screen. Data for the rad50 strain (AID 155);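 further: 0% = growth of vehicle-only cultures of the same strain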; conditions: S. cerevisiae rad50 strain growth inhibition, active compounds read high
Method in brief: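 Vehicle-treated cultures provide the reference for the growth inhibition reported for compound-exposed, repair-deficient yeast.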

[4] = NCI Yeast Anticancer Drug Screen. Data for the mec2-1 strain (AID 157); conditions: S. cerevisiae mec2-1 strain, active compounds read high
Method in brief: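 Test agents were screened against the mec2-1 yeast strain, with defined DNA repair or cell cycle alteration. Growth was scored as inhibition against vehicle-only controls.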

[5] = NCI Yeast Anticancer Drug Screen. Data for the rad14 strain (AID 159);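 further: 0% = growth of vehicle-treated control cultures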; conditions: S. cerevisiae rad14 strain growth inhibition, active compounds read high
Method in brief: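 Inhibition of growth is reported for a repair-deficient yeast mutant following compound treatment, calculated relative to cultures that received vehicle.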

[6] = NCI Yeast Anticancer Drug Screen. Data for the sgs1 mgt1 strain (AID 161);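 further: 0% = growth of cultures given vehicle only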; conditions: S. cerevisiae sgs1 mgt1 strain, active compounds read high
Method in brief: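 Read-out: growth inhibition vs vehicle controls. Cells: mutant yeast strain deficient in DNA damage repair.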

[7] = NCI Yeast Anticancer Drug Screen. Data for the CLN2oe strain (AID 163);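 further: 0% = growth of vehicle-only control cultures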; conditions: S. cerevisiae CLN2oe strain, active compounds read high
Method in brief: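 Here, growth inhibition in a cell-cycle-altered yeast strain after compound exposure was quantified against vehicle control growth.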

[8] = NCI Yeast Anticancer Drug Screen. Data for the cln2 rad14 strain (AID 165);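 further: 0% = growth equal to vehicle treated cultures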; conditions: S. cerevisiae cln2 rad14 strain, active compounds read high
Method in brief: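 Growth of compound-exposed yeast (cln2 rad14 genotype) measured and expressed as inhibition relative to vehicle.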

[9] = NCI Yeast Anticancer Drug Screen. Data for the bub3 strain (AID 167); conditions: S. cerevisiae bub3 mutant strain, active compounds read high
Method in brief: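 Mutant yeast screening strain plus compound; vehicle-treated cultures serve as the 0% inhibition reference.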

[10] = NCI Yeast Anticancer Drug Screen. Data for the wt2 strain (AID 169); conditions: S. cerevisiae wt2 strain growth inhibition, active compounds read high
Method in brief: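 Genetically defined yeast strains from a DNA-repair/cell-cycle panel were used. Compound-exposed yeast growth was measured, and the inhibition was calculated relative to vehicle treatment.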

[11] = NCI Yeast Anticancer Drug Screen. Data for the mlh1 strain (AID 171);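 further: 0% = growth of vehicle-treated control cultures of the same strain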; conditions: S. cerevisiae mlh1 strain growth inhibition, active compounds read high
Method in brief: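 Here the genetically defined yeast mutant is grown with each compound, and the extent to which its growth falls below that of vehicle-exposed cells is reported.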

[12] = NCI Yeast Anticancer Drug Screen. Data for the sgs1 strain (AID 173);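 further: 0% = growth of vehicle-only control cultures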; conditions: S. cerevisiae sgs1 mutant, active compounds read high
Method in brief: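 Relative growth inhibition, referenced to vehicle, was determined in a yeast strain with a defined alteration affecting DNA damage repair or cell cycle control after compound exposure.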

[13] = NCI Yeast Anticancer Drug Screen. Data for the mlh1 rad18 strain (AID 175); conditions: S. cerevisiae mlh1 rad18 strain growth inhibition, active compounds read high
Method in brief: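 In this whole-cell yeast screen, a strain with altered DNA damage repair is challenged with compound, and its growth is measured against matched vehicle-treated controls.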

[14] = NCI Yeast Anticancer Drug Screen. Data for the rad18 strain (AID 177); conditions: S. cerevisiae rad18 mutant growth inhibition, active compounds read high
Method in brief: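 Screen uses a yeast strain with a defined lesion in DNA damage repair; compound effect is read as loss of growth compared to untreated vehicle cultures.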

[15] = NCI Yeast Anticancer Drug Screen. Data for the rad52 strain (AID 147);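 further: 0% = growth of vehicle-treated control cultures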; conditions: S. cerevisiae rad52 mutant growth inhibition, active compounds read high
Method in brief: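 Measured: yeast growth inhibition. System: strain with a defined DNA damage repair alteration. Reference: vehicle-treated control cultures.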

[16] = at 5.0 µM (retest, dose inferred, filed as 0.5)
[17] = at 50.0 µM (retest, dose inferred, filed as 5.0)

Measured: growth inhibition

O=Nn1c2ccccc2c2cc([N+](=O)[O-])ccc21
active: [1]; at 100.0 µM 92% | [2]; at 100.0 µM 85% | [3]; at 33.0 µM 89% | [3]; [17] 92% | [3]; at 50.0 µM 81.9% | [3]; at 100.0 µM 93% | [4]; [17] 91% | [4]; at 50.0 µM 75.8% | [4]; at 100.0 µM 93% | [5]; at 100.0 µM 93% | [6]; at 50.0 µM 84.5% | [7]; at 100.0 µM 94% | [8]; at 50.0 µM 72.9% | [9]; at 33.0 µM 88% | [9]; [17] 71% | [9]; at 50.0 µM 84.8% | [9]; at 100.0 µM 96% | [10]; at 100.0 µM 91% | [11]; at 100.0 µM 89% | [12]; at 100.0 µM 92% | [13]; [17] 97% | [13]; at 50.0 µM 80% | [14]; at 33.0 µM 84% | [14]; at 100.0 µM 93%
inactive: [1]; at 1.2 µM -27% | [1]; at 3.7 µM -23% | [1]; at 11.0 µM -14% | [1]; at 33.0 µM 49% | [2]; at 1.2 µM 8% | [2]; at 3.7 µM 15% | [2]; at 11.0 µM 27% | [2]; at 33.0 µM 66% | [3]; at 1.2 µM 15% | [3]; at 3.7 µM 24% | [3]; [16] 47% | [3]; at 11.0 µM 53% | [4]; at 1.2 µM -16% | [4]; at 3.7 µM -1% | [4]; [16] 51% | [4]; at 11.0 µM 11% | [4]; at 33.0 µM 59% | [5]; at 1.2 µM -19% | [5]; at 3.7 µM -5% | [5]; at 11.0 µM 1% | [5]; at 33.0 µM 61% | [6]; [16] -26% | [6]; [17] 27% | [7]; at 1.2 µM -32% | [7]; at 3.7 µM -9% | [7]; at 11.0 µM -9% | [7]; at 33.0 µM 55% | [8]; [16] 35% | [8]; [17] 62% | [9]; at 1.2 µM 4% | [9]; at 3.7 µM 19% | [9]; [16] 19% | [9]; at 11.0 µM 55% | [10]; at 1.2 µM -28% | [10]; at 3.7 µM -22% | [10]; at 11.0 µM 8% | [10]; at 33.0 µM 59% | [11]; at 1.2 µM -35% | [11]; at 3.7 µM -29% | [11]; at 11.0 µM -3% | [11]; at 33.0 µM 48% | [12]; at 1.2 µM -8% | [12]; at 3.7 µM -14% | [12]; at 11.0 µM -1% | [12]; at 33.0 µM 65% | [13]; [16] 39% | [14]; at 1.2 µM -10% | [14]; at 3.7 µM -6% | [14]; at 11.0 µM 37%

C/C(=N\NC(=S)NC1CCCC1)c1ccccn1
active: [15]; at 3.7 µM 78% | [15]; at 11.0 µM 99% | [15]; at 33.0 µM 99% | [15]; at 100.0 µM 99% | [2]; at 11.0 µM 90% | [2]; at 33.0 µM 98% | [2]; at 100.0 µM 97% | [3]; at 3.7 µM 77% | [3]; at 11.0 µM 98% | [3]; at 33.0 µM 99% | [3]; [17] 99% | [3]; at 50.0 µM 79.2% | [3]; at 100.0 µM 98% | [4]; at 3.7 µM 77% | [4]; at 11.0 µM 99% | [4]; at 33.0 µM 99% | [4]; [17] 97% | [4]; at 50.0 µM 86% | [4]; at 100.0 µM 99% | [6]; [17] 99% | [6]; at 50.0 µM 92% | [7]; at 3.7 µM 84% | [7]; at 11.0 µM 99% | [7]; at 33.0 µM 99% | [7]; at 100.0 µM 99% | [8]; [17] 100% | [8]; at 50.0 µM 90.3% | [9]; at 11.0 µM 99% | [9]; at 33.0 µM 99% | [9]; [17] 98% | [9]; at 50.0 µM 91% | [9]; at 100.0 µM 99% | [10]; at 3.7 µM 71% | [10]; at 11.0 µM 99% | [10]; at 33.0 µM 99% | [10]; at 100.0 µM 99% | [11]; at 3.7 µM 71% | [11]; at 11.0 µM 98% | [11]; at 33.0 µM 98% | [11]; at 100.0 µM 98% | [12]; at 3.7 µM 79% | [12]; at 11.0 µM 99% | [12]; at 33.0 µM 99% | [12]; at 100.0 µM 99% | [13]; [17] 98% | [13]; at 50.0 µM 91.5% | [14]; at 3.7 µM 79% | [14]; at 11.0 µM 98% | [14]; at 33.0 µM 99% | [14]; at 100.0 µM 95%
inactive: [15]; at 1.2 µM -5% | [2]; at 1.2 µM -6% | [2]; at 3.7 µM 14% | [3]; at 1.2 µM -5% | [3]; [16] 23% | [4]; at 1.2 µM 2% | [4]; [16] 33% | [6]; [16] 13% | [7]; at 1.2 µM -6% | [8]; [16] 41% | [9]; at 1.2 µM -5% | [9]; at 3.7 µM 64% | [9]; [16] 9% | [10]; at 1.2 µM -3% | [11]; at 1.2 µM -3% | [12]; at 1.2 µM 0% | [13]; [16] 13% | [14]; at 1.2 µM -5%
